Compound activity (PubChem)
tim23-1 inh: growth inhibitors of tim23-1 mutant yeast; S. cerevisiae tim23-1 growth, BacTiter-Glo luminescence, 24 h; inhibition, % at 20 µM; 330,000 compounds, 1.3% hits; AID 463212;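 active means growth inhibition of the mutant yeast at or above 50%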;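 further: temperature-sensitive mutant grown at 25 °C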
tim10-1 inh: inhibits growth of tim10-1 mutant yeast; S. cerevisiae tim10-1 ts strain growth, BacTiter-Glo, 24 h; inhibition, % at 20 µM; 330,000 compounds, 2.2% hits; AID 463190;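 active means inhibition of at least 40%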;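 further: mutant grown at 25 °C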
SUMO Mot1 rescue: inhibitors of SUMOylation pathway: yeast Mot1-301 growth rescue | S. cerevisiae Mot1-301 growth rescue, ATP luminescence, 38.5C; percent above DMSO median, 100 means doubled | growth rescue, % at 18.8 µM | 320,000 compounds, 1% hits | AID 2716;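 active means every valid replicate shows activation above 250% relative to neutral control wells; inactive means the rest, any valid replicate at or below 250%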
PfHsp90 yeast 2: reduces growth (ATP signal) of yeast expressing P. falciparum Hsp90; inhibition, % at 9.4 µM; S. cerevisiae expressing PfHsp90, BacTiter-Glo ATP, 48 h; yeast lacking PDR1 and PDR3 efflux regulators; AID 504621; 310,000 compounds, 0.32% hits;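 active means every replicate shows inhibition above about 80%, whatever the replicate mean, limit read from the data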
TIM10 inh: TIM10 yeast growth inhibition. AID 463195. 330,000 compounds, 1.4% hits. inhibition, % at 10 µM. S. cerevisiae TIM10 strain growth, BacTiter-Glo luminescence, 24 h;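 active means inhibition of 40% or more at the single tested concentration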;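 further: wild-type TIM10 isogenic control strain grown at permissive 25 °C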
Mot1 SUMO dose: inhibits SUMO pathway, affecting Mot1-301 yeast growth; growth activity, percent, % at 42 µM; shares compounds with SUMO Mot1 rescue; 2,300 tested, under 10 active; S. cerevisiae Mot1-301 galactose growth, ATP luminescence, 24 h; -100 = growth of slx-deleted rescue strain;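 active means Signal drops as the depositor expects, and the fitted half-maximal dose is no more than ten times the top valid tested dose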;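 further: more negative values mean stronger growth rescue toward the control strain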
Large screens that a line does not name were inactive (follow-up assays come after a bar, where shown). This is a sample that favours compounds with a hit; in the whole collection about 4.4% have one here.

COc1cc(NC(=O)CCN2CCN(Cc3ccccc3)CC2)cc(OC)c1	SUMO Mot1 rescue 696 (no result: PfHsp90 yeast 2) | Mot1 SUMO dose inactive
O=C(Cn1cnc2ccccc2c1=O)NCCC(=O)Nc1ccccc1C(F)(F)F	none
COc1ccccc1OC[C@H](O)CO	none
CCCn1c(=O)c2ccccc2n2c(SCC(=O)N3CCc4ccccc4C3)nnc12	SUMO Mot1 rescue 433 | Mot1 SUMO dose inactive
O=C(O)c1ccccc1NSc1ccccc1[N+](=O)[O-]	none
CC(=O)Oc1ccccc1/C=C/c1nc2ccccc2c(=O)o1	none
Cc1nn(C)c(C)c1-c1c(C#N)c(N)nc2c1CCCCCC2	SUMO Mot1 rescue active | Mot1 SUMO dose inactive
O=S(=O)(Cc1ccc(Cl)cc1)CC(O)COCc1ccccc1 (centres undefined)	none
COc1ccc(CC(=O)Nc2ccc(S(=O)(=O)N3CCC(C)CC3)cc2)c(OC)c1	none
CCC(=O)N1c2ccc(S(=O)(=O)N3CCN(CC)CC3)cc2CC1C (centres undefined)	none
O=c1c2ccccc2c(-c2n[nH]c(=S)o2)nn1Cc1ccccc1	none
Cc1ccc2nc3c(cc(C(=O)NCCN4CCOCC4)c(=N)n3CCCN3CCOCC3)c(=O)n2c1	SUMO Mot1 rescue 674 | Mot1 SUMO dose inactive
CN1CCC(CC(C(=O)N2CCCC2)(c2ccccc2)c2ccccc2)C1 (centres undefined)	none (no result: tim23-1 inh, tim10-1 inh, SUMO Mot1 rescue, TIM10 inh)
CCOC(=O)N1CCN(c2cc3[nH]c(=S)[nH]c3cc2F)CC1	SUMO Mot1 rescue 400 | Mot1 SUMO dose inactive
O=c1c2ccccc2c2ccccc2c(=O)n1-c1ccccc1	SUMO Mot1 rescue 413 | Mot1 SUMO dose inactive
O=C(CCc1ccccc1)NNC(=S)Nc1ccc(F)cc1	SUMO Mot1 rescue 377 | Mot1 SUMO dose inactive
COc1ccc(-c2csc(N3CCN(C(=O)c4ccco4)CC3)n2)cc1	none
COc1ccc(NC(=O)CCC(=O)Nc2nnc(C3CCCCC3)s2)c(OC)c1	none
Cc1ccc2c(c1)N(CC(=O)NCCCN1CCN(C)CC1)C(=O)CO2	SUMO Mot1 rescue 634 | Mot1 SUMO dose inactive
C/C(N)=C(/C#N)C(=O)CSc1nnc(-c2ccccc2)n1C	SUMO Mot1 rescue 539 | Mot1 SUMO dose inactive
O=C1NC(=O)N(Cc2ccccc2)CC1Br (centres undefined)	none (no result: tim23-1 inh, tim10-1 inh, SUMO Mot1 rescue, TIM10 inh)
Cc1cc(C)cc(N=C2NC(=O)/C(=C/c3cccs3)S2)c1	none
CCN(Cc1ccccc1)Cc1ccc(OCc2ccccc2)c(OC)c1	SUMO Mot1 rescue 365 | Mot1 SUMO dose inactive
Cc1cc2nc(SCCOC(=O)Nc3ccccc3)nc(C)c2cc1C	none
Cn1nc(C(F)(F)F)c(-c2cccc(C(F)(F)F)c2)c1NC(=O)Nc1ccc(F)cc1	none (no result: PfHsp90 yeast 2)
CCOc1ccccc1CN1CCNC(=O)C1CC(=O)NCCN1CCOC1=O (centres undefined)	SUMO Mot1 rescue 501 | Mot1 SUMO dose inactive
Cc1ccc(C(=O)N/C(=C\c2cccs2)C(=O)NCCc2c[nH]c3ccccc23)cc1	SUMO Mot1 rescue 494 | Mot1 SUMO dose inactive
Cc1cccn2c(=O)c3cc(C(=O)NCCc4ccccc4)sc3nc12	SUMO Mot1 rescue 798 | Mot1 SUMO dose inactive
N#C/C(=N\Nc1cccc(F)c1)C(=N)N1CCCCCC1	SUMO Mot1 rescue 605 | Mot1 SUMO dose inactive
Cc1ccc(C(=O)N/C(=C\c2cccs2)C(=O)NCc2ccncc2)cc1	SUMO Mot1 rescue 612 | Mot1 SUMO dose inactive
Cc1cc(C(=O)OCC(=O)Nc2cccc(S(N)(=O)=O)c2)c2ccccc2n1	SUMO Mot1 rescue 647 | Mot1 SUMO dose inactive
C=CCNC(=S)Nc1cccc([N+](=O)[O-])c1	none
CCN1C(=O)N[C@@H](c2ccco2)C(C(C)=O)=C1C	none
CCC(=O)c1c[nH]c(C(=O)NCCCn2ccnc2)c1	SUMO Mot1 rescue active | Mot1 SUMO dose inactive
Cc1nn(CC(=O)Nc2ccc3nc4n(c(=O)c3c2)CCCC4)c(C)c1[N+](=O)[O-]	none
